From PubChem BioAssay (NCATS)
Inconclusive results are not listed. Active and inactive are the calls of the source. Calls follow the shape of the dose curve; as a rule, active = well fitted curve in the direction sought with a large enough effect; inconclusive = small, poorly fitted or top-dose-only effect, or another doubt; inactive = no such curve, though single readings can be large; an effect the other way counts as inactive or inconclusive.

Key:
[1] = qHTS of pediatric cancer cell lines to identify multiple opportunities for drug repurposing: Primary screen for TC32 cells (AID 1347089); also: nearly all actives have a fitted effect of over 60% in size; also: potency is read from the fitted curve at half-maximal effect; as to activity change, negative = cytotoxic: % is scaled to controls: 0 for no effect and ±100 for the full control effect
Outline: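 Luminescent ATP read-out (CellTiter-Glo) of metabolically active TC32 cells after 48 h exposure. Concentration-response curves came from 11-point (MIPE, 0.78 nM–46 µM) or 8-point (NPC, 0.59 nM–46 µM) primary titrations; follow-up used 11 points.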

[2] = qHTS of pediatric cancer cell lines to identify multiple opportunities for drug repurposing: Primary screen for DAOY cells (AID 1347090); also: nearly all actives have a fitted effect of over 55% in size; also: potency is read from the fitted curve at half-maximal effect;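 as to activity change, negative = cytotoxic: series mostly up to about 46 µM; plate controls were DMSO for no effect and bortezomib for full effect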
Outline: (§1)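 Cell viability, CellTiter-Glo luminescence; 500-1,000 cells/well, 8- or 11-point titration, 48 h compound exposure at 37 degrees C, 5% CO2. Controls: DMSO neutral, bortezomib 2.3 µM final as positive.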

[3] = qHTS of pediatric cancer cell lines to identify multiple opportunities for drug repurposing: Primary screen for A673 cells (AID 1347092); also: nearly all actives have a fitted effect of over 45% in size; also: potency is read from the fitted curve at half-maximal effect; as to activity change, negative = cytotoxic: % is scaled to controls: 0 for no effect and ±100 for the full control effect
Outline: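 Cell viability of A673 measured by CellTiter-Glo ATP luminescence after 48 hours compound exposure. Dilution series spanned 0.78 nM to 46 µM (MIPE, 11-point) or 0.59 nM to 46 µM (NPC, 8-point); bortezomib 2.3 uM positive control.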

[4] = qHTS of pediatric cancer cell lines to identify multiple opportunities for drug repurposing: Primary screen for BT-37 cells (AID 1347094); also: potency is read from the fitted curve at half-maximal effect;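 as to activity change, negative = cytotoxic: series mostly up to about 57 µM; plate controls were DMSO for no effect and bortezomib for full effect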
Outline: (§2)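 Phenotypic viability qHTS, 48 h compound exposure, CellTiter-Glo luminescence read-out; multi-concentration dosing so that potency and efficacy derive directly from the primary screen's curves.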

[5] = qHTS of pediatric cancer cell lines to identify multiple opportunities for drug repurposing: Primary screen for NB-EBc1 cells (AID 1347095); also: potency is read from the fitted curve at half-maximal effect;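 as to activity change, negative = cytotoxic: plate controls were DMSO neutral control for no effect and bortezomib for full effect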
Outline: as §2

[6] = qHTS of pediatric cancer cell lines to identify multiple opportunities for drug repurposing: Primary screen for SK-N-SH cells (AID 1347098); also: nearly all actives have a fitted effect of over 65% in size; also: potency is read from the fitted curve at half-maximal effect
Outline: (§3)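 Cells (500-1,000/well) rested 5 h, then received compounds for 48 h; metabolically active cells were measured by CellTiter-Glo luminescence. Final concentrations spanned up to 46 µM (MIPE, 11-point) or 0.59 nM-46 µM (NPC, 8-point) in primary screens, 11-point in follow-ups.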

[7] = qHTS of pediatric cancer cell lines to identify multiple opportunities for drug repurposing: Primary screen for NB1643 cells (AID 1347099); also: nearly all actives have a fitted effect of over 50% in size; also: potency is read from the fitted curve at half-maximal effect;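 as to activity change, negative = cytotoxic: plate controls were DMSO neutral control for no effect and bortezomib positive control for full effect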
Outline: as §2

[8] = qHTS of pediatric cancer cell lines to identify multiple opportunities for drug repurposing: Primary screen for LAN-5 cells (AID 1347100); also: potency is read from the fitted curve at half-maximal effect;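 as to activity change, negative = cytotoxic: plate controls were DMSO neutral control for no effect and bortezomib positive control for full effect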
Outline: as §3

[9] = qHTS of pediatric cancer cell lines to identify multiple opportunities for drug repurposing: Primary screen for BT-12 cells (AID 1347101); also: nearly all actives have a fitted effect of over 25% in size; also: potency is read from the fitted curve at half-maximal effect;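 as to activity change, negative = cytotoxic: plate controls were DMSO for no effect and bortezomib positive control for full effect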
Outline: as §3

[10] = qHTS of pediatric cancer cell lines to identify multiple opportunities for drug repurposing: Primary screen for Rh18 cells (AID 1347102); also: nearly all actives have a fitted effect of over 65% in size; also: potency is read from the fitted curve at half-maximal effect; as to activity change, negative = cytotoxic: % is scaled to controls: 0 for no effect and ±100 for the full control effect
Outline: as §3

[11] = qHTS of pediatric cancer cell lines to identify multiple opportunities for drug repurposing: Primary screen for OHS-50 cells (AID 1347103); also: nearly all actives have a fitted effect of over 40% in size; also: potency is read from the fitted curve at half-maximal effect;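 as to activity change, negative = cytotoxic: plate controls were DMSO neutral control for no effect and bortezomib positive control for full effect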
Outline: as §3

[12] = qHTS of pediatric cancer cell lines to identify multiple opportunities for drug repurposing: Primary screen for RD cells (AID 1347104); also: nearly all actives have a fitted effect of over 55% in size; also: potency is read from the fitted curve at half-maximal effect;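 as to activity change, negative = cytotoxic: plate controls were DMSO for no effect and bortezomib for full effect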
Outline: as §2

[13] = qHTS of pediatric cancer cell lines to identify multiple opportunities for drug repurposing: Primary screen for SK-N-MC cells (AID 1347093); also: potency is read from the fitted curve at half-maximal effect;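 as to activity change, negative = cytotoxic: series mostly up to about 46 µM; plate controls were DMSO neutral control for no effect and bortezomib for full effect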
Outline: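 Metabolically active cells were quantified by ATP-dependent luminescence (CellTiter-Glo, 15 min at room temperature) following 48 h treatment. Cells had been plated at 500-1,000 per well and settled for 5 h beforehand.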

[14] = qHTS of pediatric cancer cell lines to identify multiple opportunities for drug repurposing: Primary screen for U-2 OS cells (AID 1347096);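 also: plate controls were DMSO wells for no effect and bortezomib positive control wells for full effect; nearly all actives have a fitted effect of over 50% in size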
Outline: as §3

[15] = qHTS of pediatric cancer cell lines to identify multiple opportunities for drug repurposing: Primary screen for Saos-2 cells (AID 1347097); also: nearly all actives have a fitted effect of over 40% in size; also: potency is read from the fitted curve at half-maximal effect; as to activity change, negative = cytotoxic: % is scaled to controls: 0 for no effect and ±100 for the full control effect
Outline: as §2

[16] = qHTS of pediatric cancer cell lines to identify multiple opportunities for drug repurposing: Primary screen for SJ-GBM2 cells (AID 1347091); also: potency is read from the fitted curve at half-maximal effect;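 as to activity change, negative = cytotoxic: plate controls were DMSO neutral control for no effect and bortezomib for full effect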
Outline: as §1

C[n+]1c2cc(N)ccc2cc2ccc(N)cc21 (tested in a mixture with another compound)
active: Potency [1] 14.9 µM | Potency [2] 21.1 µM | Potency [3] 5.31 µM | Potency [4] 3.47 µM | Potency [5] 11.9 µM | Potency [6] 3.86 µM | Potency [7] 7.5 µM | Potency [8] 5.96 µM | Potency [9] 3.89 µM | Potency [10] 8.41 µM | Potency [11] 17.4 µM | Potency [12] 15 µM

C[C@]12CC[C@H]3[C@@H](CCC4=CC(=O)CC[C@@]43C)[C@@H]1CC[C@@H]2C(=O)CO
inactive: Potency [1] | Potency [2] | Potency [3] | Potency [13] | Potency [4] | Potency [5] | Potency [14] | Potency [15] | Potency [7] | Potency [8] | Potency [10] | Potency [12]

CN1CCN(CCCN2c3ccccc3Sc3ccc(S(=O)(=O)N(C)C)cc32)CC1
inactive: Potency [1] | Potency [2] | Potency [5] | Potency [14] | Potency [7]
active: Potency [16] 18.8 µM | Potency [6] 15.4 µM

Nc1ccn([C@@H]2O[C@H](CO)[C@@H](O)C2(F)F)c(=O)n1
active: Potency [1] 0.0118 µM | Potency [2] 2.66 µM | Potency [3] 0.0042 µM | Potency [13] 0.106 µM | Potency [4] 0.0049 µM | Potency [5] 1.19 µM | Potency [7] 0.0422 µM | Potency [8] 0.075 µM | Potency [11] 11 µM
inactive: Potency [14] | Potency [12]

Nc1ccc(/C=C/c2ccc(N)cc2S(=O)(=O)O)c(S(=O)(=O)O)c1
inactive: activity change, negative = cytotoxic [1] 14.3% [at 0.594 µM] | activity change, negative = cytotoxic [2] 10% [at 0.597 µM] | activity change, negative = cytotoxic [3] 1.22% [at 0.597 µM] | activity change, negative = cytotoxic [4] 22.8% [at 0.745 µM] | activity change, negative = cytotoxic [14] 17% [at 0.597 µM] | activity change, negative = cytotoxic [15] 2.49% [at 0.597 µM] | activity change, negative = cytotoxic [7] 24.7% [at 0.597 µM] | activity change, negative = cytotoxic [8] 21.1% [at 0.597 µM] | activity change, negative = cytotoxic [9] 16.8% [at 0.745 µM] | activity change, negative = cytotoxic [10] 24% [at 0.597 µM] | activity change, negative = cytotoxic [11] 19.6% [at 0.73 µM] | activity change, negative = cytotoxic [12] 13.1% [at 0.597 µM]

NC(CO)(CO)CO
inactive: Potency [1] | Potency [2] | Potency [3] | Potency [4] | Potency [14] | Potency [15] | Potency [6] | Potency [7] | Potency [8] | Potency [9] | Potency [10] | Potency [11] | Potency [12]

CO/N=C1\CN(c2nc3c(cc2F)c(=O)c(C(=O)O)cn3C2CC2)CC1CN (stereo not drawn)
inactive: Potency [1] | Potency [2] | Potency [3] | Potency [13] | Potency [4] | Potency [5] | Potency [14] | Potency [15] | Potency [6] | Potency [7] | Potency [8] | Potency [10] | Potency [12]

O=C(Nc1ccc(Oc2ccc(Cl)cc2)c(Cl)c1)c1cc(I)cc(I)c1O
active: Potency [16] 15 µM
inactive: Potency [1] | Potency [2] | Potency [4] | Potency [9] | Potency [10]

CN(C)CC/C=C1/c2ccccc2COc2ccc(CC(=O)O)cc21
inactive: Potency [1] | Potency [2] | Potency [3] | Potency [13] | Potency [4] | Potency [15] | Potency [6] | Potency [7] | Potency [8] | Potency [9] | Potency [10] | Potency [11] | Potency [12]

CC1(C)O[C@@H]2[C@@H](CO[C@@]3(COS(N)(=O)=O)OC(C)(C)O[C@@H]23)O1
inactive: Potency [1] | Potency [2] | Potency [3] | Potency [13] | Potency [4] | Potency [5] | Potency [15] | Potency [6] | Potency [7] | Potency [8] | Potency [9] | Potency [10] | Potency [11] | Potency [12]

Cc1cccn2c(=O)c(-c3nnn[nH]3)cnc12
inactive: Potency [1] | Potency [2] | Potency [3] | Potency [13] | Potency [4] | Potency [14] | Potency [15] | Potency [6] | Potency [7] | Potency [8] | Potency [9] | Potency [10] | Potency [11] | Potency [12]

C[C@H]1C[C@H]2[C@@H]3CCC4=CC(=O)C=C[C@]4(C)[C@@]3(Cl)[C@@H](O)C[C@]2(C)[C@@]1(O)C(=O)CO
active: Potency [13] 15 µM
inactive: Potency [1] | Potency [2] | Potency [3] | Potency [4] | Potency [5] | Potency [15] | Potency [6] | Potency [7] | Potency [8] | Potency [9] | Potency [10] | Potency [12]

O=C(O)CNC(=O)c1ccccc1
inactive: Potency [1] | Potency [2] | Potency [3] | Potency [13] | Potency [4] | Potency [5] | Potency [14] | Potency [15] | Potency [6] | Potency [7] | Potency [8] | Potency [9] | Potency [10] | Potency [11] | Potency [12]

Cc1c(C)n(Cc2ccccc2)c2ccc(C(=O)OCCN(C)C)cc12
inactive: Potency [1] | Potency [2] | Potency [3] | Potency [4] | Potency [7] | Potency [8] | Potency [12]

CCN(CCCCOC(=O)c1ccc(OC)c(OC)c1)C(C)Cc1ccc(OC)cc1 (stereo not drawn)
inactive: Potency [1] | Potency [2] | Potency [3] | Potency [13] | Potency [5] | Potency [7] | Potency [8] | Potency [10] | Potency [12]

CC(C)(C(=O)c1cccnc1)c1cccnc1
inactive: Potency [1] | Potency [2] | Potency [3] | Potency [4] | Potency [5] | Potency [14] | Potency [7] | Potency [8] | Potency [9] | Potency [11] | Potency [12]

O=C(CCN1CCC(c2ccccc2)C1)c1ccc2c(c1)OCCO2 (stereo not drawn)
active: Potency [15] 23.7 µM
inactive: Potency [1] | Potency [16] | Potency [4] | Potency [14] | Potency [10]
